# Most compounds without a hit are left out; they make up all but 6.3% or so of the library.
# tim10-1 inh: inhibits growth of tim10-1 mutant yeast; S. cerevisiae tim10-1 ts strain growth, BacTiter-Glo, 24 h; inhibition, % at 20 µM; hit rate 2.2% among 330,000;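 active means inhibition of at least 40%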;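 further: mutant grown at 25 °C; 0% = DMSO wells with yeast and 100% = wells holding no yeast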
# tim23-1 inh: inhibits growth of tim23-1 mutant yeast; S. cerevisiae tim23-1 growth, BacTiter-Glo luminescence, 24 h; inhibition, % at 20 µM; hit rate 1.3% among 330,000;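 active means growth inhibition of the mutant yeast at or above 50%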;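 further: temperature-sensitive mutant grown at 25 °C; plate controls were DMSO-treated mutant yeast for no effect and medium wells lacking yeast for full effect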
# Mdm2 MdmX PPI: human Mdm2/MdmX binding inhibition. inhibition, % at 8 µM. SaOS-2 split-luciferase Mdm2/MdmX complementation, luminescence. AID 485346. hit rate 3% among 330,000;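 active means inhibition of at least 50% at 8 µM in the primary screen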
# Target sequence (O15151 whole entry, looked up): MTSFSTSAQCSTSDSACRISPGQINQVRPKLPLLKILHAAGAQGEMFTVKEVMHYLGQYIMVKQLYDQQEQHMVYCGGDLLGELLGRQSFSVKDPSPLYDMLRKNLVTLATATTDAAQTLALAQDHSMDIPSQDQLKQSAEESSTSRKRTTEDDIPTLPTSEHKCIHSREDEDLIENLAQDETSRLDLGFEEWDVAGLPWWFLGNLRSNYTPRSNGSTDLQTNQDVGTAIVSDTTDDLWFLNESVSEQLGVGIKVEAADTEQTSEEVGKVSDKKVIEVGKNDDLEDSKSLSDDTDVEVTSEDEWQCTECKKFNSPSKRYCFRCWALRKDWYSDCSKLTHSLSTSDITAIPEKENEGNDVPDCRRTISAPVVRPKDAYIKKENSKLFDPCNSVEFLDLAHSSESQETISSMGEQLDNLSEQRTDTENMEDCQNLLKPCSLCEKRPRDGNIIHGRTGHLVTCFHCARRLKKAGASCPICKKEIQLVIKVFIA
# Target sequence (Q00987 whole entry, looked up): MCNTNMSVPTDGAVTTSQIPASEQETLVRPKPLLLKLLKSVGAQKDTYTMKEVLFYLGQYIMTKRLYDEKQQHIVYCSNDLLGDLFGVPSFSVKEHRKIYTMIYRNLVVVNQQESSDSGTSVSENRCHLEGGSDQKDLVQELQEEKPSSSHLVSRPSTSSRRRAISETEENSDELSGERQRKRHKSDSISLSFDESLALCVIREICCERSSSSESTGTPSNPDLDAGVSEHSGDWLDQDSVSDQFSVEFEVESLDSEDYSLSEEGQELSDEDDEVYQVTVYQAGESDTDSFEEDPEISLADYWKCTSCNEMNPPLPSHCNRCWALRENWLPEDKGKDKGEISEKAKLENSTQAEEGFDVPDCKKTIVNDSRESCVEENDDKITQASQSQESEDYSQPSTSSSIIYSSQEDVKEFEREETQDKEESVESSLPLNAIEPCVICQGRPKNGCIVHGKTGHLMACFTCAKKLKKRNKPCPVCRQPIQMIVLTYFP
# TIM10 inh: growth inhibitors of TIM10 yeast strain; hit rate 1.4% among 330,000; inhibition, % at 10 µM; S. cerevisiae TIM10 strain growth, BacTiter-Glo luminescence, 24 h;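 active means inhibition of 40% or more at the single tested concentration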;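 further: wild-type TIM10 isogenic control strain grown at permissive 25 °C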
# MPTP block: inhibitors of mitochondrial permeability transition pore | isolated mouse mitochondria, Ca2+ swelling absorbance, 30 min | inhibition, % at 10 µM | hit rate 1.4% among 360,000;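 active means inhibition of 50% or more, scaled per plate between neutral and stimulator controls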;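 further: 0% = DMSO wells given calcium and 100% = 1 mM EGTA wells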
# tim10-1 conf: confirmation of tim10-1 mutant yeast growth inhibitors. hit rate 56% among 7,400. S. cerevisiae tim10-1 ts strain growth, BacTiter-Glo, 24 h. inhibition, % at 20 µM. shares compounds with tim10-1 inh. AID 463213;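 active means inhibition of yeast growth at or above a set limit in either of two repeat tests at 20 µM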;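 further: tim10-1 mutant grown at permissive 25 °C to find synthetic lethal compounds; 0% = DMSO yeast wells and 100% = medium wells without yeast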
# * marks the source's active call; other numbers are inactive results; x = no result given.
SMILES,tim10-1 inh,tim23-1 inh,Mdm2 MdmX PPI,TIM10 inh,MPTP block,tim10-1 conf
O=C(Cc1ccccc1)NCCc1ccc(Cl)cc1Cl,13,16,12,-2,1,x
COc1ccc(CCNC(=O)CCc2nc3sc4c(c3c(=O)[nH]2)CCCC4)cc1,97*,-9,14,2,0,-7
NNC(=S)Nc1ccccc1Cl,15,25,6,-12,0,x
COCCNc1nc(NCc2ccccc2OC)c2sccc2n1,x,x,x,x,1,x
O=C(Nc1ccc(Cl)c(Cl)c1)Nc1ccccc1C(=O)O,4,4,14,2,28,x
Cc1ccc(C(=O)NC(=S)Nc2ccc(NC(=O)c3cccc(Cl)c3)cc2)cc1,3,-25,37,-16,15,x
O=C(NC(=S)Nc1ccccc1N1CCCCC1)c1ccc(-c2cccc([N+](=O)[O-])c2)o1,41*,17,-15,16,0,6
CCCN1C(=O)/C(=N\OCC(=O)Nc2ccc(C(C)C)cc2)c2ccccc21,48*,39,40,14,5,38*
Cc1nc(-c2ccccn2)sc1C(=O)Nc1ccc(Cl)c(Cl)c1,47*,-3,-48,35,16,29*
Cc1nn(CC(=O)Nc2ccc3c(c2)OCCO3)c(C)c1[N+](=O)[O-],-22,-2,3,-6,0,x
Cc1ccccc1-c1nnc(-c2ccc(Cl)cc2)o1,5,2,-106,-2,1,x
Cc1ccc(Nc2c(-c3ccccc3O)nc3cnccn23)cc1,40*,47,45,14,1,27
COCCN=C1N[C@@H](c2ccccc2)C(C(=O)OC)=C(C)N1Cc1ccccc1,23,9,-3,11,0,x
Cc1cc(C)nc(NC(=O)c2ccc(Cl)c([N+](=O)[O-])c2)n1,-7,3,-6,-16,2,x
COc1cccc(CN2CCC2(C)C(=O)Nc2ccc(Cl)c(Cl)c2)c1F (stereo unspecified),x,x,x,x,1,x
COCCOC(=O)c1[nH]c2c(c1C)C(=O)CC(c1ccco1)C2 (stereo unspecified),20,20,34,11,0,x
CCOC(=O)c1cc(C)n(-c2ccc(Cl)cc2)c1C,2,10,17,13,3,x
Cc1cccc2cc3c(N)c(C(=O)N4CCOCC4)sc3nc12,42*,36,-108,16,1,34*
COC(=O)c1ccc(N2CCN(c3ccccc3)CC2)c(N)c1,80*,-8,-17,-5,3,8
O=C(CCc1nnc2n(Cc3ccc(Cl)cc3)c(=O)c3ccccc3n12)N1CCN(c2ccccn2)CC1,44*,31,33,15,-2,19
Cc1ccc(C(=O)Cn2c(=N)n(CCN3CCOCC3)c3ccccc32)cc1,13,13,-11,-6,1,x
Cc1ccc2occ(/C=N/NC(=O)c3ccc(O)cc3)c(=O)c2c1,15,43,49,-3,-1,x
O=C(NC1CCCCC1)c1ccc([N+](=O)[O-])o1,51*,42,29,14,1,36*
CCC(C)C(=O)N1c2ccccc2C(=C2SC(C(=O)OC)=C(C(=O)OC)S2)C(=S)C1(C)C (stereo unspecified),44*,32,15,27,4,29
COc1ccc(-c2cc3nc(-c4ccccc4)cc(N4CCC(O)CC4)n3n2)cc1,40*,49,9,33,2,24
SMILES,tim10-1 inh,tim23-1 inh,Mdm2 MdmX PPI,TIM10 inh,MPTP block,tim10-1 conf
COC(=O)[C@]12CCCCC=C1N(CCC1=CCCCC1)C(=O)[C@H](CC(=O)NCCCN1CCCC1=O)C2,x,x,x,x,-2,x
O=C(NCC1CCCCC1)c1ccc2nc([C@@H]3O[C@H](CO)[C@@H](O)[C@H]3O)[nH]c2c1,x,x,x,x,1,x
CC1(c2nnnn2-c2ccc3c(c2)OCCO3)CCC(=O)N1Cc1cccc(C(F)(F)F)c1 (stereo unspecified),x,x,x,x,-1,x
CCN(C(=O)CC(C)C)c1nnc(Cn2nnc3ccccc32)s1,31,28,-5,12,1,x
COc1ccc2nc3n(c(=O)c2c1)-c1ncccc1C(=O)NC3CC(C)C (stereo unspecified),x,x,x,x,-1,x
O=C(NCCn1ccc2ccccc21)c1ccc(S(=O)(=O)N2CCCCC2)cc1,41*,34,-14,20,0,27
COc1cc(CN2C[C@@H](CO)O[C@@H](n3cnc4c(N5CCCC5)ncnc43)C2)cc(OC)c1OC,x,x,x,x,0,x
Nc1ncnc2c1ncn2[C@@H]1O[C@H](C(=O)NS(=O)(=O)c2ccccc2[N+](=O)[O-])[C@@H](O)[C@H]1O,x,x,x,x,-1,x
Cc1ccnc2nc(C(=O)OCC(=O)N3CC(C)CC(C)C3)nn12 (stereo unspecified),4,5,-24,1,0,x
COC(=O)c1ccc(NN=Nc2ccc(C)cc2)cc1,24,18,-39,-13,0,x
COCCN1CN(S(=O)(=O)c2cccc(Cl)c2)c2nc3ccccc3nc21,45*,39,12,19,-2,10
CCCCNc1ncnc2c1cnn2Cc1ccc(Cl)cc1,40*,23,43,9,2,11
N#Cc1nc(-c2ccccc2F)oc1NCc1cccc2c1OCO2,52*,47,30,25,1,-3
CCN1C(=O)c2cccc3c(NC(=O)c4ccccc4)ccc1c23,-28,-20,36,-32,-18,x
CCC(c1nnnn1Cc1ccccc1)N1CCN(c2ccccc2)CC1 (stereo unspecified),41*,13,6,1,-3,24
O=C(CCN1CCCCC1)c1ccccc1,10,21,-2,5,4,x
Oc1cccc(/C=C/c2ccc3cccc(O)c3n2)c1,24,47,-91,35,-2,x
CC(C)n1c(=O)c2ccccc2n1S(C)(=O)=O,x,x,x,x,-2,x
CCN(CC)C(=O)c1c(-c2ccccc2)oc2ccc(OC)cc12,41*,44,17,24,3,21
CCCC1CCC(C(=O)Nn2c(C)nc3ccccc3c2=O)CC1 (stereo unspecified),47*,29,17,9,2,-8
O=C(COC(=O)c1cccc(S(=O)(=O)N2CCc3ccccc3C2)c1)NCc1ccco1,41*,3,7,1,-12,12
CC(C)/C(=N\NC(=O)Nc1ccccc1)c1ccccc1,31,27,6,7,0,x
Cc1ccc2c(c1)-c1c(ssc1=S)C(C)(C)N2C(=O)CSC1=NCCS1,43*,33,36,29,-1,38*
COc1ccccc1-c1nnc(SC(C(=O)c2c[nH]c3ccccc23)c2ccccc2)n1C (stereo unspecified),23,12,45,24,1,x
Cc1ccc(S(=O)(=O)N(C)C[C@H]2Oc3ncc(-c4ccccc4)cc3C(=O)N([C@@H](C)CO)C[C@@H]2C)cc1,x,x,x,x,0,x
CCOC(=O)c1sc2nc(C)nc(N3CCCCC3C)c2c1C (stereo unspecified),10,15,-10,-14,2,x
CCCCC1C2=C(CC(C)(C)CC2=O)OC2=C1C(=O)CC(C)(C)C2,44*,48,10,19,1,38*
CC(C)(CCC(=S)N1CCOCC1)c1ccccc1,x,x,x,x,0,x

# Compound activity as filed in PubChem BioAssay.
